Here are results for 6 compounds from PubChem BioAssay (NCI).

Molecules are shown by their SMILES. The panel holds about 83,000 compounds, 20% with a hit somewhere; the sample as a whole holds those more often.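 Single-concentration screen, 48 h exposure, 96-well plates. Endpoint: percent growth. Below 10 = active.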 Values without a mark were called inactive. Calls of active or inactive are those of the source.

The test system of the assay is HL-60(TB) leukemia. Kind of assay: NCI-60 one-dose screen, 48 h (100 = growth as untreated, 0 = no growth, -100 = all killed). The conditions noted are these: 10 µM unless noted.
Turning to `COc1ccc(NC(=O)CSc2nnc(-c3ccc4nc(-c5ccccc5)[nH]c4c3)o2)cc1`, the growth is 101%.

`CCCCCN1C(=O)/C(=c2\sc3n(c2=O)C2C(NN=3)N(CC)C(=O)N2CC)c2cccc(C)c21` (stereo unspecified): the growth is 11.9%.

For the compound `COc1c([C@@H](CC(C)C)OC(C)=O)ccc2c1C(=O)OCc1cc(C)cc(O)c1O2`, the growth is 63.7%.

For `NNc1nnc2nc(Nc3ccccc3)nc(Nc3ccc(S(N)(=O)=O)cc3)n12`, the growth was 108%.

`O=C(O)CNS(=O)(=O)c1ccc(Oc2ccc(S(=O)(=O)NCC(=O)O)cc2)cc1`: the growth was 91%.

`Cc1ccc2c(n1)C(=O)C(Cl)=C(Nc1cccc(C)c1C)C2=O`: the growth was -23.2% (active).
